{"source": "PubChem BioAssay (NCATS)", "note": "Records with an inconclusive call do not appear. Values without a mark were called inactive. Activity calls are given as the source filed them. The call rests on the fitted dose curve; in most records, active means well fitted inhibition curve with a large enough effect; inconclusive means small, poorly fitted or top-dose-only effect; inactive means no such curve, though single readings can be large or run the other way.", "data": [{"test_system": "Zika virus NS2B-NS3 protease (linked construct)", "assay": "Primary screen NINDS Rhodamine qHTS for Zika virus inhibitors (AID 1347160); further: nearly all actives have a fitted effect of over 55% in size; on activity change, negative = inhibition: on the % scale 0 is the no-effect control and ±100 the full control effect", "conditions": "purified NS2B-NS3 protease, Rhodamine110 substrate fluorescence; series mostly up to 57.1 µM; activity change, negative = inhibition: at the top concentration", "procedure,_shortened": "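Purified NS2B-NS3 protease with the NS2B hydrophilic domain joined by a flexible linker (25 nM) in 10 mM Tris-HCl pH 8.0, 0.01% Tween 20, preincubated 15 min at RT with compound; Rhodamine110 peptide substrate 1.5 µM; fluorescence change over 15 min; 4-parameter Hill fit.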", "values": [{"molecule": "Cc1cc2c(c(=O)[nH]1)OC(C(O)CC(C)C)O2", "note": "(stereo not given)", "activity change, negative = inhibition": "-18.4%"}, {"molecule": "COc1ccc(/C=C/C(=O)O[C@@H]2[C@@H](O)[C@@H](O)[C@H](O[C@@H]3C=C(CO)[C@H]4[C@H](O[C@@H]5O[C@H](CO)[C@@H](O)[C@H](O)[C@H]5O)OC=C[C@H]43)O[C@H]2C)cc1O", "activity change, negative = inhibition": "-21.6% [at 15.1 µM]"}, {"molecule": "Cc1cc(C)c(CNC(=O)c2cc(-c3ccc(CN4CCOCC4)cc3)cc3c2cnn3C2CCCC2)c(=O)[nH]1", "activity change, negative = inhibition": "14.5%"}, {"molecule": "CCC[C@@H]1O[C@@H]2C[C@H]3[C@@H]4CCC5=CC(=O)C=C[C@]5(C)[C@H]4[C@@H](O)C[C@]3(C)[C@]2(C(=O)CO)O1", "activity change, negative = inhibition": "-0.269%"}, {"molecule": "COc1c2c(c(C)c3c1C(=O)OC3)OC1(C)CC(O)C34OC(OC)(CC(OC(C)=O)C3(C)C1C2)OC4(C)C", "note": "(stereo not given)", "activity change, negative = inhibition": "-21.2% [at 33.1 µM]"}, {"molecule": "COc1ccc(C[C@H](N)C(=O)N[C@@H]2[C@H](O)[C@H](n3cnc4c(N(C)C)ncnc43)O[C@@H]2CO)cc1", "activity change, negative = inhibition": "75.6%"}, {"molecule": "CC(=O)OC1C(O)CC2(C)C(CCC(C)C23Cc2c(O)cc(CO)c(C=O)c2O3)C1(C)C", "note": "(stereo not given)", "outcome": "inactive [at 33.1 µM]"}, {"molecule": "CCCCOC(=O)NC(=O)C1c2ccccc2Oc2ccccc21", "activity change, negative = inhibition": "-9.32%"}, {"molecule": "CC1(C)CC[C@]2(C(=O)O[C@@H]3O[C@H](CO)[C@@H](O)[C@H](O)[C@H]3O)CC[C@]3(C)C(=CCC4[C@@]5(C)CC[C@H](O[C@@H]6O[C@H](C(=O)O)[C@@H](O)[C@H](O)[C@H]6O)C(C)(C)C5CC[C@]43C)C2C1", "note": "(stereo not given in full)", "activity change, negative = inhibition": "-16.1% [at 15.1 µM]"}, {"molecule": "C=C1C(OC(=O)/C(C)=C\\C)[C@@]23CCC4[C@@](C)(CCC[C@@]4(C)C(=O)O)C2CC[C@H]1C3OC(C)=O", "note": "(stereo not given in full)", "activity change, negative = inhibition": "-11.9% [at 33.1 µM]"}, {"molecule": "Cc1ccccc1CN1C2=NCCN2C(=O)C2=C1CCN(Cc1ccccc1)C2", "activity change, negative = inhibition": "-10.3%"}, {"molecule": "CC(C)C[C@H](CC(=O)NO)C(=O)N[C@H](C(=O)N[C@@H](C)C(=O)NCCN)C(C)(C)C", "activity change, negative = inhibition": "-11.4% [at 10.7 µM]"}, {"molecule": "CC1(C)CC[C@]2(C(=O)O)CC[C@]3(C)C(=CCC4[C@@]5(C)CC[C@H](O[C@@H]6O[C@H](CO)[C@@H](O)[C@H](O)[C@H]6O[C@@H]6O[C@H](CO)[C@@H](O)[C@H](O)[C@H]6O)[C@@](C)(CO)C5CC[C@]43C)[C@@H]2C1", "note": "(stereo not given in full)", "activity change, negative = inhibition": "4.65% [at 15.1 µM]"}, {"molecule": "CC12CCC(=O)C=C1C(O)CC1C2C(O)CC2(C)C1CC[C@]2(O)C(=O)CO", "note": "(stereo not given in full)", "activity change, negative = inhibition": "17.1% [at 15.1 µM]"}, {"molecule": "CN1c2ccccc2C(=O)N2CCC3c4ccccc4NC3C21", "note": "(stereo not given)", "outcome": "inactive [at 33.1 µM]"}, {"molecule": "COc1cc(O)c2c(c1)C1=CC(O)C(O)CC1(C)OC2=O", "note": "(stereo not given)", "outcome": "inactive"}, {"molecule": "CC1=CC(=O)CC(C)(C)[C@@]1(O)CC[C@@H](C)O[C@@H]1O[C@H](CO)[C@@H](O)[C@H](O)[C@H]1O", "outcome": "inactive [at 33.1 µM]"}, {"molecule": "C[C@@H]1CN(Cc2ncccn2)C[C@H]1c1nc2c(cnn2C2CCOCC2)c(=O)[nH]1", "outcome": "inactive"}, {"molecule": "COc1ccc(/C=C/C(=O)O[C@@H]2[C@@H](O)[C@H](C)O[C@@H](O[C@H]3[C@@H]4C=CO[C@@H](O[C@H]5O[C@@H](CO)[C@H](O)[C@@H](O)[C@@H]5O)[C@@H]4[C@@]4(CO)O[C@@H]34)[C@@H]2OC(C)=O)cc1", "activity change, negative = inhibition": "-7.47% [at 15.1 µM]"}, {"molecule": "CC1=CCC2C(C)(C)CCC[C@]2(C)[C@@]12CC[C@](C)(CC(=O)O)O2", "note": "(stereo not given in full)", "activity change, negative = inhibition": "-3.57% [at 33.1 µM]"}, {"molecule": "CC[C@]1(O)CC2CN(CCc3c([nH]c4ccccc34)[C@@](C(=O)OC)(c3cc4c(cc3OC)N(C)[C@H]3[C@@](O)(C(=O)OC)[C@H](OC(C)=O)[C@]5(CC)C=CCN6CC[C@]43[C@@H]65)C2)C1", "note": "(stereo not given in full)", "activity change, negative = inhibition": "84%"}, {"molecule": "CC(C)=CCC/C(C)=C/CO[C@@H]1O[C@H](CO)[C@@H](OC(=O)/C=C/c2ccc(O)cc2)[C@H](O[C@@H]2O[C@@H](C)[C@H](O)[C@@H](O)[C@H]2O)[C@H]1O", "activity change, negative = inhibition": "-5.05% [at 15.1 µM]"}, {"molecule": "C/C=C/C=C/[C@@H]1O[C@](O)([C@H](CC)C(=O)NC/C=C/C=C(\\C)[C@@H](OC)[C@@H](C)C2OC(/C=C/C=C/C=C(\\C)C(=O)c3c(O)cc[nH]c3=O)[C@H](O)[C@@H]2O)[C@H](O)[C@H](O)C1(C)C", "note": "(stereo not given in full)", "outcome": "inactive [at 15.1 µM]"}, {"molecule": "CC1=C(CCC(C)O[C@@H]2O[C@H](CO)[C@@H](O)[C@H](O)[C@H]2O)C(C)(C)CCC1=O", "note": "(stereo not given in full)", "activity change, negative = inhibition": "-21.5% [at 33.1 µM]"}, {"molecule": "CC1OC(OC2C(O)C(OC3CCC4(C)C(CCC5(C)C4CC=C4C6CC(C)(COC7OC(CO)C(O)C(O)C7O)CC(O)C6(C)CCC45C)C3(C)C)OC(C(=O)O)C2O)C(O)C(O)C1OC1OCC(O)C(O)C1O", "note": "(stereo not given)", "activity change, negative = inhibition": "-26.7% [at 15.1 µM]"}, {"molecule": "C[C@@H]1CN(Cc2ccccc2)C[C@H]1c1nc2c(cnn2C2CCOCC2)c(=O)[nH]1", "outcome": "inactive"}, {"molecule": "CC(=O)NC1C(OC(C)(C)C2CCC3(C)C=C(C4CCC5C4(C)CC(O)C4OC(C(C)(C)O)CCC45C)CCC3O2)OC(CO)C(O)C1O", "note": "(stereo not given)", "activity change, negative = inhibition": "-7.44% [at 15.1 µM]"}, {"molecule": "C/C=C/C1=CC2=C(CO1)C(=O)C(C)(O)C(OC(=O)c1c(C)cc(OC)cc1O)C2", "note": "(stereo not given)", "activity change, negative = inhibition": "-4.67% [at 33.1 µM]"}, {"molecule": "C=C(CO[C@@H]1O[C@H](CO[C@@H]2OC[C@](O)(CO)[C@H]2O)[C@@H](O)[C@H](O)[C@H]1O)C1Cc2cc(C(C)=O)ccc2O1", "note": "(stereo not given in full)", "activity change, negative = inhibition": "-5.28% [at 33.1 µM]"}, {"molecule": "COC(=O)C[C@H]1[C@]2(C)C3=C(C)[C@H](c4ccoc4)C[C@H]3O[C@@H]2[C@H](OC(C)=O)C2[C@](C)(C(=O)OC)C=CC(=O)[C@@]21C", "note": "(stereo not given in full)", "activity change, negative = inhibition": "-27% [at 33.1 µM]"}, {"molecule": "Nc1nc(Nc2ccc(S(N)(=O)=O)cc2)n(C(=S)Nc2c(F)cccc2F)n1", "activity change, negative = inhibition": "33.8%"}, {"molecule": "C[C@@H]1CC[C@]2(C(=O)O)CC[C@]3(C)C(=CCC4[C@@]5(C)C[C@@H](O)[C@H](O)[C@@](C)(CO)C5CC[C@]43C)C2[C@]1(C)O", "note": "(stereo not given in full)", "activity change, negative = inhibition": "-17.5% [at 33.1 µM]"}, {"molecule": "CO[C@H]1/C=C/C=C/C=C/C[C@H](OC(=O)[C@@H](C)NC(=O)C2CCCCC2)[C@H](C)[C@@H](O)/C(C)=C/CCc2cc(O)cc(c2)NC(=O)C1", "activity change, negative = inhibition": "-15.5% [at 15.1 µM]"}, {"molecule": "CNC(=O)c1ccccc1Nc1nc(Nc2ccc3c(c2OC)CCCC(N2CCN(CCO)CC2)C3)ncc1Cl", "note": "(stereo not given)", "activity change, negative = inhibition": "151%"}, {"molecule": "C/C=C1\\[C@H](O[C@@H]2O[C@H](CO)[C@@H](O)[C@H](O)[C@H]2O)OC=C(C(=O)OC)[C@H]1CC(=O)OC[C@H]1O[C@@H](OCCc2ccc(O)cc2)[C@H](O)[C@@H](O)[C@@H]1O", "outcome": "inactive [at 15.1 µM]"}, {"molecule": "CC(=O)OC1/C(C)=C/C(=O)C(OC(C)=O)C(C)(C)/C=C/C(C)C(=O)C2(OC(C)=O)CC(C)C(OC(=O)c3ccccc3)C12", "note": "(stereo not given)", "activity change, negative = inhibition": "-0.121% [at 15.1 µM]"}, {"molecule": "C=C1C(=O)OC2/C=C(\\CO)CC/C=C(\\C=O)CC(OC(=O)CC(C)C)C12", "note": "(stereo not given)", "activity change, negative = inhibition": "7.51% [at 33.1 µM]"}, {"molecule": "C=C(C(=O)O)[C@@H]1CC[C@@]2(C)CC[C@H](O)[C@@]2(C(C)=O)C1", "activity change, negative = inhibition": "0.306%"}, {"molecule": "CO[C@H]1C[C@@H]2CC[C@@H](C)[C@@](O)(O2)C(=O)C(=O)N2CCCC[C@H]2C(=O)O[C@H]([C@H](C)C[C@@H]2CC[C@H](n3cnnn3)[C@H](OC)C2)CC(=O)[C@H](C)/C=C(\\C)[C@@H](O)[C@@H](OC)C(=O)[C@H](C)C[C@H](C)/C=C/C=C/C=C/1C", "activity change, negative = inhibition": "-24.6% [at 33.1 µM]"}, {"molecule": "C=C1C(=O)O[C@H]2[C@H]1CC/C(C)=C/CC[C@@]1(C)O[C@@H]21", "Potency": "inactive"}]}]}
